Results on 42 sequences are retold here after article PMC7819943, “Rice protein-binding microarrays: a tool to detect cis-acting elements near promoter regions in rice”.

Whole data set: some 39,000 sequences, median “fluorescence intensity (a.u.)” near 4,300, cut for the highest 2% near 39,000. This is one part of a sample in which the highest values are shown more often than they occur.

The experiment addresses T1, OsSMF1 (Oryza sativa, UniProt Q6ZLB0 1-436).
T1 sequence: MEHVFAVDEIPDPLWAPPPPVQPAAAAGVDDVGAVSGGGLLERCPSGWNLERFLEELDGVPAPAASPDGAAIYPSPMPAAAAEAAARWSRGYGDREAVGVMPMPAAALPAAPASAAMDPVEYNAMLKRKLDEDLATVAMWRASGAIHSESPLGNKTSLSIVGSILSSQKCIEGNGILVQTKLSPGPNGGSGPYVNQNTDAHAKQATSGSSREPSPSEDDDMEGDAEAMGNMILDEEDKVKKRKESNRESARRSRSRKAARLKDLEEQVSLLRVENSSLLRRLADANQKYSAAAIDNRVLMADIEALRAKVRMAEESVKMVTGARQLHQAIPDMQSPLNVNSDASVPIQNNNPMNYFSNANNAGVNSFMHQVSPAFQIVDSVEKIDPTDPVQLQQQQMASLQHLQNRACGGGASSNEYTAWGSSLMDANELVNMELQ
Description: protein-binding microarray (RPBM); PBS, 2% BSA, 51.3 ng/ul salmon testes DNA, 50 uM zinc acetate, 200 nM TF, 25 C, 1 h; high values mean tight binding. The settings on record: protein: recombinant; tags: N-terminal polyhistidine and DsRed monomer fusion (pET32a); chain copies: 2; label: CyDye5-dUTP incorporated in the synthesized complementary strand; 3' TTTTT single-stranded linker to array surface; dsDNA, one strand shown. Put shortly:
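Polyhistidine-tagged DsRed fusions of transcription factors, joined at the N-terminus, were expressed in E. coli BL21-CodonPlus and isolated on Ni–NTA. They were incubated at 200 nM for 1 h at 25 °C on a custom Agilent array, double-stranded and BSA-blocked, in PBS with 2% BSA, salmon testes DNA and 50 µM zinc acetate. The binding signal is per-feature fluorescence intensity (arbitrary units) read on an Axon 4000B scanner after washing.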
In the case of “CCGCGCCACCTCATGCCGTGACGTGCAGATCCCCTCCTCCCGGAGTCACCTAGTGCAG”, the binding signal is 7890 fluorescence intensity (a.u.).
With “CTAATGGGACTGCTGCTACCCTATCTTTAGTCCGGGACTACGGAGTCACCTAGTGCAG” the figure was 3270 fluorescence intensity (a.u.); with “CAAGCAATGCAAGGCAAGAGGTAATTGGCCGTGGAATCCACGGAGTCACCTAGTGCAG”, 4720 fluorescence intensity (a.u.).
With “CGCCCGAGAGCGAACGGCCGTCTGCCACGTCACTTTCGCCCGGAGTCACCTAGTGCAG” the figure was 29100 fluorescence intensity (a.u.); with “CATCCCTGGTGCTCTTGGTCTCTTGGCAGCTGTGGAAGGACGGAGTCACCTAGTGCAG”, 43000 fluorescence intensity (a.u.).
With “ATTTACTGCCTATTCGTGAGTTGGTCCTCCTGACTCTGACCGGAGTCACCTAGTGCAG” the figure was 3750 fluorescence intensity (a.u.).
“GGGTGAGTGTGTGTTGTGCGTTGTGAGTGTGTATGTGTTTCGGAGTCACCTAGTGCAG”: the binding signal is 3730 fluorescence intensity (a.u.).
Take “ATTTAGTGCTAAATATGTAGTTTCATGATACATCATGTTACGGAGTCACCTAGTGCAG”: the binding signal was 3850 fluorescence intensity (a.u.).
In the case of “GACACTTACAAGCACTGCGGCGTTACCATTTTATGGAACTCGGAGTCACCTAGTGCAG”, the binding signal is 3220 fluorescence intensity (a.u.).
“ATTGAAAAGTTTGGTTCAAATTAAAATTTTAGTAACAAAACGGAGTCACCTAGTGCAG”: the binding signal is 24300 fluorescence intensity (a.u.).
With “TGCAGCAGGAGATCGATCGATCGATCGATCCAACCGAATGCGGAGTCACCTAGTGCAG” the figure was 3260 fluorescence intensity (a.u.); with “CTATAAACTTAGTTAAACTAAAGCTGCTATTTAACTTTGACGGAGTCACCTAGTGCAG”, 3280 fluorescence intensity (a.u.).
With “TGATGCTACAATAAACATTTACTAATGACGGATTAATTAGCGGAGTCACCTAGTGCAG” the figure was 3430 fluorescence intensity (a.u.); with “CACGTGTACAAGGGCAAAGCGCAACACCGACCCGAGTCCACGGAGTCACCTAGTGCAG”, 39300 fluorescence intensity (a.u.); with “GCGCGCGCGCGCGGGCATAGGCGACGCCGCGACGGTGCGGCGGAGTCACCTAGTGCAG”, 3890 fluorescence intensity (a.u.).
Consider “TCTTTGGTGATGGATAATAACCCGATATAAACAATATAGACGGAGTCACCTAGTGCAG”, for which the binding signal is 65000 fluorescence intensity (a.u.).
As for “GGTTGAGTGACGCGCTATTTCTGGTATTGCGTATGAAGGGCGGAGTCACCTAGTGCAG”, the binding signal is 3520 fluorescence intensity (a.u.).
Turning to “TCCAAATAGCACGTACGCATGCATGCGTCCATGCCATCTCCGGAGTCACCTAGTGCAG”, the binding signal is 3270 fluorescence intensity (a.u.).
“AATCTCGGTGCTGAGTGGACATGAATGAATGATGGAATCTCGGAGTCACCTAGTGCAG”: the binding signal was 4150 fluorescence intensity (a.u.).
With “CAGAAGGATATATGTTTTATAATTTATTCAAATACTAGATCGGAGTCACCTAGTGCAG” the figure was 41400 fluorescence intensity (a.u.).
With “AATAAGTGCAGTTGTGGGAATCCGTGTTGAACGTTTGACCCGGAGTCACCTAGTGCAG” the figure was 14300 fluorescence intensity (a.u.).
For the sequence “AGTTGAGCTCCTTGTCATTGATGAAGCTGCTGCTATTCCACGGAGTCACCTAGTGCAG”, the binding signal was 3740 fluorescence intensity (a.u.).
With “AGAGAGGGAAGGGAGGGAGGGAGGGAGGAGGGAGAGATCTCGGAGTCACCTAGTGCAG” the figure was 6770 fluorescence intensity (a.u.).
For the sequence “CTAAGGGTCTAAGAGATGATGCTGTGATGAGGTGGATCATCGGAGTCACCTAGTGCAG”, the binding signal is 4840 fluorescence intensity (a.u.).
Consider “GTCCTAAAGTACTTATTGTGTCCGGTTTTGGTTAGTTAAGCGGAGTCACCTAGTGCAG”, for which the binding signal is 3210 fluorescence intensity (a.u.).
Take “GAGTTAGCAGTGTTGACCACGGTCAAGGTGCCACGTCATCCGGAGTCACCTAGTGCAG”: the binding signal is 43000 fluorescence intensity (a.u.).
For “AGGGCGCTTTTGGCTGACATGGCGCCTACGTGGCTTGTTTCGGAGTCACCTAGTGCAG”, the binding signal is 28100 fluorescence intensity (a.u.).
In the case of “CCTTTTCAATGTTCTTGTCATCACTGCTCGTGTCACCCGTCGGAGTCACCTAGTGCAG”, the binding signal was 5650 fluorescence intensity (a.u.).
With “GCATGCTCTCCGTGCCGTATGCGCTGTCGTAGGGCAGGTGCGGAGTCACCTAGTGCAG” the figure was 3760 fluorescence intensity (a.u.); with “GGTTGATTATTCCGTCGGCGTCAGCCATCAGGTGCATCACCGGAGTCACCTAGTGCAG”, 3270 fluorescence intensity (a.u.); with “TTGGGGAAAAGTTTTGAGTTTGATTGTCACATCGGATATACGGAGTCACCTAGTGCAG”, 53000 fluorescence intensity (a.u.).
With “ACGCGCTCGCCTCGCGTCATCGGATCAAATGGTGGAGGCGCGGAGTCACCTAGTGCAG” the figure was 3970 fluorescence intensity (a.u.); with “TTACAAACAACGCCTTGCATGATTGCATCATCGCCCTAAACGGAGTCACCTAGTGCAG”, 4300 fluorescence intensity (a.u.).
In the case of “GGATAAGCACCGACGATTTGGTGGTAGATCTATATGGGTACGGAGTCACCTAGTGCAG”, the binding signal was 48000 fluorescence intensity (a.u.).
With “GCCTTCCGTTCCGCTCCTCTACCGCCGCGTCAAGATTCCCCGGAGTCACCTAGTGCAG” the figure was 4950 fluorescence intensity (a.u.); with “TGCGCCGATAGCTCCTGTCAACGTGTCACGCGCTGCGCCTCGGAGTCACCTAGTGCAG”, 8650 fluorescence intensity (a.u.).
With “GCTGAGCTGAGCTGATATGATCAACACAGTGCAGACTTGGCGGAGTCACCTAGTGCAG” the figure was 3710 fluorescence intensity (a.u.); with “GAGTCGTTATCTGCATTGATGTGTCTCCTGACTCCTGAGACGGAGTCACCTAGTGCAG”, 3840 fluorescence intensity (a.u.); with “GCCCCGCGGCTTCCGGCTGCCGTCGCCGCGAGCCCCGTGGCGGAGTCACCTAGTGCAG”, 5050 fluorescence intensity (a.u.).
With “GATACGCGGCGGCTGAGTCAGCGTGGGACCCACGTGGGCCCGGAGTCACCTAGTGCAG” the figure was 13000 fluorescence intensity (a.u.); with “AGAGGGCGTGTACTCGTGACATCGTGTGTGTGCGTGTGCGCGGAGTCACCTAGTGCAG”, 6670 fluorescence intensity (a.u.).
On to “AAACTAGCCACGTTGGCGCCACGTCAGCCAAAACCGCCTTCGGAGTCACCTAGTGCAG”, for which the binding signal was 33700 fluorescence intensity (a.u.).
